Experimental data reported in ChEMBL document CHEMBL4513146, “CO-ADD screening of Karazin Kharkiv National University (Ukraine) compounds”.
Measured potencies and affinities stand elsewhere.

Legend:
[1] = test system: Klebsiella pneumoniae; conditions: Concentration 32 ug.mL-1;; ASSAY_TEST Inhibition of Bacterial Growth; detection method Absorption (OD600); MEDIA CAMHB; plate type 384well; NBS; CORNING #3640; time 18 hr
[2] = test system: Candida albicans; conditions: Concentration 32 ug.mL-1; ASSAY_TEST Inhibition of Fungal Growth; detection method Absorption (OD530)
[3] = test system: Cryptococcus neoformans; conditions: Concentration 32 ug.mL-1; ASSAY_TEST Inhibition of Fungal Growth; detection method Resazurin; Absorption (OD600-OD570); plate type 384well; NBS; CORNING #3640

SMILES	Inhibition [1]	Inhibition [2]	Inhibition [3]
CCc1nnc2c(SCC(=O)Nc3c(C)cc(C)cc3C)nc3ccccc3n12	8.2%	1.5%	-17.04%
CCOC(=O)c1ccc(NC(=O)Cn2nc3ccc(S(=O)(=O)C(C)(C)C)nn3c2=O)cc1	4.44%	15.58%	-19.66%
O=c1c2sccc2n2c(=O)n(Cc3cccc(F)c3)nc2n1Cc1cccs1	-6.06%	36.13%	-19.84%
COc1ccc(C)cc1NC(=O)Cn1nc2ccc(SC(C)(C)C)nn2c1=O	5.72%	3.1%	-12.69%
O=C(CSc1nnc2c3cc(-c4ccc(F)cc4)nn3ccn12)NCCc1ccccc1	7.72%	2.21%	-23.19%
Cc1cccc(CN(c2cccc(Cl)c2)S(=O)(=O)c2cccn3c(C)nnc23)c1	-0.09%	1.52%	-9.64%
CCCCOc1ccc(-c2cc3c4nnc(SCC(=O)N(CC)c5ccccc5)n4ccn3n2)cc1	16.4%	5.05%	-16.28%
CCOc1ccc(NC(=O)Cn2nc3c(Sc4cccc(F)c4)nccn3c2=O)cc1	-0.38%	0.06%	-4.31%
COc1cccc(CNC(=O)CSc2nnc3c(=O)n(-c4ccc(F)cc4)ccn23)c1OC	1.04%	2.96%	-5.56%
Cc1ccccc1CN(c1ccc(C(C)C)cc1)S(=O)(=O)c1cccn2cnnc12	21.6%	3.03%	-21.28%
CSc1cccc(NC(=O)Cn2nc3ccc(-c4ccc(C)c(C)c4)nn3c2=O)c1	-6.08%	28.21%	-10.99%
O=c1n(Cc2cccc(C(F)(F)F)c2)nc2c(S(=O)(=O)N3CCCC3)cccn12	13.65%	1.01%	-8.52%
Cc1cc(C)cc(NC(=O)CSc2nnc3c(=O)n(-c4ccc(Br)cc4)ccn23)c1	11.44%	6.21%	-22.2%
COC(=O)c1cccc(NC(=O)Cn2nc3c(Oc4ccccc4)nccn3c2=O)c1	3.42%	3.07%	-9.43%
CCOc1ccc(-n2ccn3c(SCC(=O)Nc4ccc(Cl)cc4)nnc3c2=O)cc1	5.78%	3.69%	-6.67%
O=c1c2sccc2n2c(=O)n(Cc3cccc(C(F)(F)F)c3)nc2n1Cc1cccs1	15.22%	35.9%	-33.79%
CC(C)c1nnc2c(SCC(=O)Nc3ccc(C#N)cc3)nc3ccccc3n12	10.23%	0.55%	-7.9%
CC(C)c1nnc2c(=O)n(CC(=O)Nc3cccc(Cl)c3)c3ccccc3n12	4.29%	3.06%	-36.03%
O=C(CSc1nnc2c(=O)n(-c3ccc(F)c(F)c3)ccn12)c1c[nH]c2ccccc12	5.97%	22.97%	-8.04%
O=C(Cn1nc2n(Cc3ccc(F)cc3)c(=O)c3ccccc3n2c1=O)Nc1ccc2c(c1)OCO2	8.5%	5.19%	-6.14%

SMILES	Inhibition [1]	Inhibition [2]	Inhibition [3]
Cc1cc(C)cc(N(Cc2cccc(Cl)c2)S(=O)(=O)c2cccn3cnnc23)c1	9.53%	1.12%	-7.68%
Cc1ccc(-c2cc3c4nn(CC(=O)Nc5cc(F)ccc5C)c(=O)n4ccn3n2)cc1C	2.94%	-1.13%	-10.17%
O=C(CCc1nnc2c3cc(-c4ccc(Cl)cc4)nn3ccn12)N1CCN(c2ccccn2)CC1	12.64%	-0.78%	-16.65%
Cc1ccc(-n2ccn3c(SCC(=O)N4CCN(c5ccc(F)cc5)CC4)nnc3c2=O)cc1C	1.76%	0.36%	-5.04%
CC(C)(C)OC(=O)N1CCC(NC(=O)CCc2nnc3ccc(-c4ccccc4)nn23)CC1	12.09%	0.97%	-4.02%
COc1ccc(CNC(=O)Cn2nc3c4cc(-c5ccc(Cl)cc5)nn4ccn3c2=O)cc1	11.83%	1.19%	-27.86%
Cc1ccc(-c2ccc3nn(CC(=O)N4CCN(c5ccccc5F)CC4)c(=O)n3n2)cc1C	9.79%	0.84%	-7.8%
C=Cc1ccc(CN(c2ccc(CC)cc2)S(=O)(=O)c2cccn3c(C)nnc23)cc1	2.48%	4.32%	-7.66%
Cc1cc(Nc2ccc(F)cc2)nc2nn(Cc3cccc(C#N)c3)c(=O)n12	10.49%	2.04%	-10.7%
Cc1ccc(-n2ccn3c(=O)n(Cc4cccc(F)c4)nc3c2=O)cc1C	5.72%	0.74%	-14.54%
COc1cccc(CNC(=O)CCc2nnc3ccc(-c4ccc(C)cc4)nn23)c1	5.64%	2.05%	-1.51%
Cc1ccc(NC(=O)Cn2nc3c(Sc4cccc(F)c4)nccn3c2=O)cc1F	11.17%	0.17%	-11.09%
CC(C)(C)S(=O)(=O)c1ccc2nn(CC(=O)Nc3ccc(Br)cc3)c(=O)n2n1	6.53%	2.28%	-17.49%
Cc1ccc(Oc2nccn3c(=O)n(CC(=O)NCCC4=CCCCC4)nc23)cc1	12.14%	4.38%	-9.17%
COc1ccc(NC(=O)Cn2nc3nc(N4CCOCC4)ccn3c2=O)cc1Cl	17.46%	1.98%	-8.34%
COc1ccc(NC(=O)c2ccc3nn(CC(=O)Nc4cc(Cl)ccc4OC)c(=O)n3c2)cc1	1.5%	2.28%	-8.79%
CC(C)c1nnc2c(SCC(=O)Nc3ccccc3F)nc3ccccc3n12	10.81%	2.9%	-27.54%
Cc1ccc(Sc2ccc3nn(CC(=O)Nc4ccc(F)c(Cl)c4)c(=O)n3n2)cc1	6.66%	6.36%	-7.28%
Cc1ccc(NC(=O)Cn2c(=O)c3nnc(C(C)C)n3c3ccccc32)c(C)c1	5.02%	1.04%	-15.61%
Cc1c(Cl)cccc1-n1ccn2c(=O)n(Cc3cccc(Cl)c3)nc2c1=O	5.86%	2.56%	-15.28%

SMILES	Inhibition [1]	Inhibition [2]	Inhibition [3]
COC(=O)c1ccccc1NC(=O)Cn1nc2c(SC3CCCCC3)nccn2c1=O	12.08%	1.97%	-21.3%
COc1ccc(NC(=O)Cn2nc3c(Sc4ccccc4)nccn3c2=O)cc1OC	6.09%	1.58%	-22.41%
Cc1ccc(-c2cc3c4nn(CC(=O)Nc5cccc(C)c5C)c(=O)n4ccn3n2)cc1C	14.55%	0.02%	-23.37%
CC(C)Sc1ccc2nn(CC(=O)Nc3ccc(F)cc3Cl)c(=O)n2n1	6.92%	3.44%	-6.24%
COc1cc(NC(=O)CSc2nnc3c(=O)n(-c4cccc(OC)c4)ccn23)cc(OC)c1	6.06%	3.75%	-8.68%
CCOc1ccc(-n2ccn3c(SCC(=O)c4c(C)[nH]c5ccccc45)nnc3c2=O)cc1	3.78%	2.22%	-13.8%
Cc1ccccc1Oc1nc2ccccc2n2c(=O)n(CC(=O)Nc3ccccc3C(F)(F)F)nc12	7.22%	11.93%	-23.01%
COc1ccccc1-n1ccn2c(SCc3ccccc3F)nnc2c1=O	11.1%	2.31%	-5.25%
CCCc1nnc2c(=O)n(CC(=O)Nc3ccc(NC(C)=O)cc3)c3ccccc3n12	9.56%	-0.49%	-26.74%
CCOC(=O)c1ccc(NC(=O)Cn2nc3ccc(SC(C)(C)C)nn3c2=O)cc1	7.26%	5.28%	-37.99%
COc1cccc(CN(c2cc(F)cc(F)c2)S(=O)(=O)c2ccc3nnc(C)n3c2)c1	6.42%	1.34%	-5.08%
CCCCn1c(=O)c2sccc2n2c(=O)n(CC(=O)c3ccc(OC)c(OC)c3)nc12	19.59%	-0.04%	-27.81%
O=C(Cn1nc2c3sc(N4CCCC4)nc3ncn2c1=O)Nc1ccc(C(F)(F)F)cc1	13.17%	1.98%	-9.31%
CCCCOc1ccc(-c2cc3c4nnc(SCC(=O)Nc5cc(C)ccc5OC)n4ccn3n2)cc1	-4.93%	45.46%	-16.58%
O=C(CSc1nnc2n(CC3CCCO3)c(=O)c3sccc3n12)Nc1ccc(F)cc1Cl (stereo not given)	1.23%	-2.01%	-23.1%
CC(C)c1nnc2c(SCC(=O)Nc3ccc(Cl)cc3C(F)(F)F)nc3ccccc3n12	1.04%	3.28%	-8.02%
COc1ccc(NC(=O)C(C)Sc2nnc3c(=O)n(-c4ccccc4)ccn23)cc1 (stereo not given)	12.19%	1.79%	-7.55%
O=S(=O)(c1cccn2cnnc12)N(Cc1ccc(F)cc1)c1ccc(F)c(F)c1	4.99%	2.27%	-6.23%
Cc1cccc(CN(c2ccc(F)cc2)S(=O)(=O)c2ccc3nnc(C)n3c2)c1	6.15%	1.93%	-4.65%
Cc1ccc(-n2ccn3c(SCC#N)nnc3c2=O)cc1C	10.69%	1.05%	-5.76%
